The nature of assay [1]: blockers of polyQ-driven CASP3 activation – cell-based (AID 1583). The note with it: polyglutamine-induced caspase-3 activation, cell assay; stronger effect = higher value;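 tested at 10 µM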.
Assay [2] is described as follows: yeast 75Q aggregation reduction – 75Q-TubU reporter (AID 1593). The note with it: Yeast 75Q polyglutamine aggregation reporter.
Assay [3] can be described thus: restoration of touch response, mutant HTT neurons – whole organism, C. elegans mechanosensory neurons, N-terminal huntingtin (AID 1599). The following applies: C. elegans polyQ-huntingtin mechanosensory neurons, stronger effect = higher value.
Assay [4] can be described thus: blockers of cytochrome c efflux from mitochondria – biochemical, purified mitochondria (AID 1603).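 Further: mouse liver mitochondria challenged with calcium chloride; signal normalized to the plate average as 100%.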 The following applies: stronger effect = lower value.
Assay [5] in a line: polyglutamine aggregate formation blockers (AID 1604). The following applies: polyglutamine-induced protein aggregation inhibition assay; stronger effect = higher value; tested at 2.5 µM.
The target in assay [6] is ATP-dependent translocase ABCB1 (Homo sapiens) (UniProt P08183). Description: P-glycoprotein substrate transport blockade – cell-based (AID 377). The note with it: MDR1-expressing cells, fluorescent substrate accumulation slope; stronger effect = higher value; concentration not given here.

Records with an inconclusive call do not appear. For some of these results: Results with a measured potency or affinity are listed apart. Active and inactive are the calls of the source. No stated cut-off is given here; in the data, active means fluorescence slope change above about 50%; inconclusive means mostly about 31% to 49%; inactive means weaker than that.

Chain of ATP-dependent translocase ABCB1 (Homo sapiens) (P08183 whole entry, looked up): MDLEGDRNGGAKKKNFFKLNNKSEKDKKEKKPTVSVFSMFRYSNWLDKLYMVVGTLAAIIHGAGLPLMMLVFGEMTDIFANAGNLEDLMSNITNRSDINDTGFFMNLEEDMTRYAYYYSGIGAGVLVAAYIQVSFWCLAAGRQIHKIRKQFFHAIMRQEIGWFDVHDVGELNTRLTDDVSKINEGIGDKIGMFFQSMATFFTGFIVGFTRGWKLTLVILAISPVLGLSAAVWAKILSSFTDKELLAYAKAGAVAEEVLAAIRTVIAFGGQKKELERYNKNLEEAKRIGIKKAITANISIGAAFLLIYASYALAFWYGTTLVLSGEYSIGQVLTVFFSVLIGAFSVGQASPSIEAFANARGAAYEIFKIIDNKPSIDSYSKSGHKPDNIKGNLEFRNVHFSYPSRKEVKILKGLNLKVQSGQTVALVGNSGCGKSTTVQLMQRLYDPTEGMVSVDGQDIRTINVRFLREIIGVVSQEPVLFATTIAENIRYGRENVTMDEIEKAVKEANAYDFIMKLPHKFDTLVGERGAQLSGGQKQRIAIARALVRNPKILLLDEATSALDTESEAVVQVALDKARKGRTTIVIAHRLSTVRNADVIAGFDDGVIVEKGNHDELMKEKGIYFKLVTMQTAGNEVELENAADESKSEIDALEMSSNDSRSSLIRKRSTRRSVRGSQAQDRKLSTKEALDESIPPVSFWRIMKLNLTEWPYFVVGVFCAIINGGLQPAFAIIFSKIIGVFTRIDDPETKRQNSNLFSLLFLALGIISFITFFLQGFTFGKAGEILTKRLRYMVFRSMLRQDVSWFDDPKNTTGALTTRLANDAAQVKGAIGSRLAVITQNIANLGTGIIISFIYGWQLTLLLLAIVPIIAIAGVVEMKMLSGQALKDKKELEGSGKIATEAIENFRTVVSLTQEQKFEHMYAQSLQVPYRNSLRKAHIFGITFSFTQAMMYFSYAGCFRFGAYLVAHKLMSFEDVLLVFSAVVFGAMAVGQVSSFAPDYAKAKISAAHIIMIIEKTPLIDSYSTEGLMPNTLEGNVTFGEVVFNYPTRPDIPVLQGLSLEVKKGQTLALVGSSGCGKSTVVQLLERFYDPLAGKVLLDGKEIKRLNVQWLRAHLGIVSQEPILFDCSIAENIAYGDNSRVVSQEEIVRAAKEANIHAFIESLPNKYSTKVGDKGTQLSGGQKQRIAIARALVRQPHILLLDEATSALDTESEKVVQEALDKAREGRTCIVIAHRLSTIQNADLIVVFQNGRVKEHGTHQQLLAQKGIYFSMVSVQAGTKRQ

For the compound `COc1cccc(OC)c1C(=O)N[C@@H]1C(=O)N2[C@@H]1SC(C)(C)[C@@H]2C(=O)O`, the inhibition in assay [1] came out at 11.5%. Moreover, the score in assay [2] was found to be 1.48. This compound also came in with a rescue above control in assay [3] of -12.3. Moreover, the cytochrome c release ratio in assay [4] is 0.93. The inhibition of aggregation in assay [5] turned out to be 45.9%.
Turning to `CN(C)CCCN1c2ccccc2Sc2ccccc21`, in assay [1], the inhibition was -14.3%. Besides, in assay [2], the score is 1.56. In assay [3], the rescue above control is 23.4. For the same compound, the cytochrome c release ratio in assay [4] worked out at 1.27. Besides, the inhibition of aggregation in assay [5] is 23.9%.
With `CC1(C)S[C@@H]2[C@H](NC(=O)[C@H](N)c3ccccc3)C(=O)N2[C@H]1C(=O)O`, the inhibition in assay [1] was determined as 14.1%. For the same compound, in assay [2], the score is 1.62. Besides, the rescue above control in assay [3] was -3.83. In addition, in assay [4], the cytochrome c release ratio was determined as 1.35. Besides, the inhibition of aggregation in assay [5] was 80.3%.
For `CCN(CC)CCOC(=O)C(c1ccccc1)c1ccccc1` the same measures were 11.6%, 0.88, 8.76, 1.09 and 66.7%.
For `CCN(CC)CCOC(=O)C(c1ccccc1)C1CCCCC1` (centres undefined), the fluorescence slope change in assay [6] was 89.7% (active). The inhibition in assay [1] came to 14.6%. The score in assay [2] amounted to 1.92. Besides, the rescue above control in assay [3] worked out at 0.94. For the same compound, the cytochrome c release ratio in assay [4] was found to be 1.03. Besides, the inhibition of aggregation in assay [5] is 6.35%.
With `NNc1nncc2ccccc12`, the fluorescence slope change in assay [6] was 71.4% (active). In addition, the inhibition in assay [1] was 24%. The score in assay [2] is 1.45. Moreover, in assay [3], the rescue above control was -2.16. In addition, the cytochrome c release ratio in assay [4] came out at 0.9. The inhibition of aggregation in assay [5] is -30.3%.
As for `CCN(CC)CCOC(=O)C(Cc1cccc2ccccc12)CC1CCCO1` (centres undefined), the fluorescence slope change in assay [6] is 91.9% (active). Further, the inhibition in assay [1] is -17.5%. In assay [2], this compound gave a score of 1.25. Also, the rescue above control in assay [3] was 1.39. The cytochrome c release ratio in assay [4] was determined as 1.11. Moreover, the inhibition of aggregation in assay [5] is 22.2%.
As to `Cc1nc2sccn2c(=O)c1CCN1CCC(=C(c2ccc(F)cc2)c2ccc(F)cc2)CC1`, the inhibition in assay [1] was -6.39%. The same compound had a score in assay [2] of 1.46. Moreover, the rescue above control in assay [3] came to 0. The cytochrome c release ratio in assay [4] turned out to be 0.36. The inhibition of aggregation in assay [5] was determined as 7.32%.
For `CC(N)CCCC(C)(C)O` (centres undefined) the same measures were 23.3%, 1.12, -5.82, 0.68 and 19.1%.
As to `COc1ccccc1OCC(O)CO` (centres undefined), in assay [6], the fluorescence slope change was 12.6% (inactive). Moreover, the inhibition in assay [1] is -27.7%. Further, the score in assay [2] came out at 0.87. Moreover, the rescue above control in assay [3] was -10.8. In addition, in assay [4], the cytochrome c release ratio is 1.15. Besides, the inhibition of aggregation in assay [5] was 58.9%.
With `NC(CO)C(=O)NNCc1ccc(O)c(O)c1O` (centres undefined), in assay [1], the inhibition amounted to 5.62%. This compound showed a score in assay [2] of 1.68. Also, the rescue above control in assay [3] came out at 7.52. Moreover, the cytochrome c release ratio in assay [4] was 0.53. Further, the inhibition of aggregation in assay [5] worked out at 89.7%.
For `O=c1cc(CO)occ1O`, the inhibition in assay [1] was determined as 12%. In assay [2], this compound yielded a score of 1.29. For the same compound, the rescue above control in assay [3] is 10.1. Moreover, the cytochrome c release ratio in assay [4] was determined as 0.94. In assay [5], the inhibition of aggregation is 21.8%.
For the compound `CCCCN(CCCC)CCCOC(=O)c1ccc(N)cc1`, the fluorescence slope change in assay [6] was 85.2% (active). Also, the inhibition in assay [1] turned out to be 5.65%. Moreover, the score in assay [2] was 1.13. The compound further gave a rescue above control in assay [3] of -6.3. Further, the cytochrome c release ratio in assay [4] was 0.76. For the same compound, the inhibition of aggregation in assay [5] is 39.2%.
With `O=C(O)c1ccccc1O`, in assay [1], the inhibition was 11.5%. In addition, in assay [2], the score was determined as 0.77. In addition, in assay [3], the rescue above control was -5.04. The cytochrome c release ratio in assay [4] stood at 0.97. The inhibition of aggregation in assay [5] turned out to be 56.1%.
On to `CN(C)c1ccc(C(=C2C=CC(=[N+](C)C)C=C2)c2ccc(N(C)C)cc2)cc1`, for which the inhibition in assay [1] was found to be 60.7%. In addition, the score in assay [2] was -6.36. In assay [3], the rescue above control was found to be 0. Moreover, the cytochrome c release ratio in assay [4] was determined as 1.35. In addition, the inhibition of aggregation in assay [5] came to 16.7%.
For `O=NN(CCCl)C(=O)NCCCl`, in assay [6], the fluorescence slope change is 11.5% (inactive). In addition, the inhibition in assay [1] was -31.5%. In addition, the score in assay [2] came out at 0.3. This compound had a rescue above control in assay [3] of 5.39. Also, the cytochrome c release ratio in assay [4] was 0.91. Also, the inhibition of aggregation in assay [5] amounted to 72.2%.
On to `Cc1ccsc1/C=C/C1=NCCCN1C`, for which the inhibition in assay [1] worked out at 26.5%. In assay [2], this compound showed a score of 0.99. Further, the rescue above control in assay [3] was -7.31. Moreover, the cytochrome c release ratio in assay [4] is 0.66. The inhibition of aggregation in assay [5] worked out at 25.5%.
On to `CC1CCC(NC(=O)N(CCCl)N=O)CC1` (centres undefined), for which, in assay [6], the fluorescence slope change is 10.9% (inactive). Further, in assay [1], the inhibition is 13.6%. Further, in assay [2], the score stood at 0.02. In assay [3], this compound showed a rescue above control of -12.6. In addition, the cytochrome c release ratio in assay [4] is 1.01. Also, the inhibition of aggregation in assay [5] came out at 26.4%.
`C[N+]12CCC(CC1)C(OC(=O)C(O)(c1ccccc1)c1ccccc1)C2` (centres undefined): the fluorescence slope change in assay [6] was 27.6% (inactive). Also, the inhibition in assay [1] is 10.9%. The score in assay [2] worked out at 1.31. In assay [3], the rescue above control came out at 14.7. In assay [4], the cytochrome c release ratio amounted to 1.79. Also, the inhibition of aggregation in assay [5] was 73.8%.
With `C[N+](C)(C)CCOC(N)=O`, in assay [6], the fluorescence slope change was 12.8% (inactive). Moreover, the inhibition in assay [1] is 19.3%. Moreover, the score in assay [2] was 1.38. In assay [3], the rescue above control is 2.63. Also, the cytochrome c release ratio in assay [4] was found to be 0.77. In addition, in assay [5], the inhibition of aggregation was 60.9%.
Take `COc1ccc(CCN2CCC(Nc3nc4ccccc4n3Cc3ccc(F)cc3)CC2)cc1`: the fluorescence slope change in assay [6] is 189% (active). In addition, the inhibition in assay [1] is 17.9%. This compound also displayed a score in assay [2] of 1.54. This compound also yielded a rescue above control in assay [3] of 0. The cytochrome c release ratio in assay [4] was 0.61. The inhibition of aggregation in assay [5] is -3.03%.
As to `CC(=O)Nc1ccc(O)cc1`, in assay [6], the fluorescence slope change is 29.1% (inactive). Besides, the inhibition in assay [1] is -1.78%. The same compound came in with a score in assay [2] of 1.1. The compound further displayed a rescue above control in assay [3] of 12.7. Further, the cytochrome c release ratio in assay [4] worked out at 1.05. Besides, the inhibition of aggregation in assay [5] stood at 74.9%.
Regarding `COCCc1ccc(OCC(O)CNC(C)C)cc1` (centres undefined), the fluorescence slope change in assay [6] is 51% (active). Besides, the inhibition in assay [1] is 9.55%. Further, in assay [2], the score came out at 0.98. The compound also showed a rescue above control in assay [3] of -6.09. In assay [4], the cytochrome c release ratio came to 0.97. Further, the inhibition of aggregation in assay [5] amounted to 69.7%.
Take `Clc1ccc(C(c2ccccc2Cl)C(Cl)Cl)cc1` (centres undefined): the fluorescence slope change in assay [6] is 7.7% (inactive). For the same compound, in assay [1], the inhibition was 21%. This compound gave a score in assay [2] of -3.35. Also, the rescue above control in assay [3] was 0. Further, the cytochrome c release ratio in assay [4] came to 3.7. For the same compound, the inhibition of aggregation in assay [5] stood at 72.2%.
For `COc1ccc2c(c1)c(CC(=O)OCC(=O)O)c(C)n2C(=O)c1ccc(Cl)cc1`, the fluorescence slope change in assay [6] is 79% (active). In addition, in assay [1], the inhibition is -2.12%. The score in assay [2] came to 0.67. In assay [3], this compound yielded a rescue above control of 4.6. The cytochrome c release ratio in assay [4] was 1.11. For the same compound, the inhibition of aggregation in assay [5] was determined as 77.8%.
In the case of `CCN(CC)CCNC(=O)c1cc(S(C)(=O)=O)ccc1OC`, the fluorescence slope change in assay [6] is 144% (active). The inhibition in assay [1] amounted to 6.97%. This compound registered a score in assay [2] of 1.47. In assay [3], this compound had a rescue above control of 10. Further, the cytochrome c release ratio in assay [4] was found to be 5.94. Moreover, the inhibition of aggregation in assay [5] worked out at 79.2%.
As to `CC1=CC(=O)c2ccccc2C1=O`, the fluorescence slope change in assay [6] is 81.2% (active). Moreover, the inhibition in assay [1] amounted to 56.7%. In assay [2], this compound returned a score of -0.01. In assay [3], this compound displayed a rescue above control of -12.4. In addition, the cytochrome c release ratio in assay [4] was 1.17. In assay [5], the inhibition of aggregation worked out at 53.5%.
As for `Clc1ccccc1C(c1ccccc1)(c1ccccc1)n1ccnc1`, the fluorescence slope change in assay [6] is 67.9% (active). The inhibition in assay [1] is 60.7%. For the same compound, the score in assay [2] turned out to be 0.26. In assay [3], this compound showed a rescue above control of -7. Also, in assay [4], the cytochrome c release ratio stood at 4.6. Further, in assay [5], the inhibition of aggregation was 41.7%.
On to `NCCCC[C@H](N[C@@H](CCc1ccccc1)C(=O)O)C(=O)N1CCC[C@H]1C(=O)O`, for which, in assay [6], the fluorescence slope change is 60.6% (active). Further, in assay [1], the inhibition is -0.18%. In assay [2], this compound returned a score of 0.98. This compound also gave a rescue above control in assay [3] of -7.67. Further, the cytochrome c release ratio in assay [4] was determined as 1.03. Further, in assay [5], the inhibition of aggregation stood at 45.6%.
`Fc1ccc(C(c2ccc(F)cc2)N2CCN(C/C=C/c3ccccc3)CC2)cc1`: in assay [6], the fluorescence slope change was 70.9% (active). The inhibition in assay [1] came out at 11.9%. In assay [2], this compound had a score of 0.72. In assay [3], the rescue above control was 11.5. Moreover, the cytochrome c release ratio in assay [4] stood at 1.24. In assay [5], the inhibition of aggregation is 27%.

A word on the inhibition: it is the relative decrease from the control value, in per cent.

The values above are taken from PubChem BioAssay.
